Drawing on PubChem BioAssay (EPA / NIEHS), this text covers AC50 and outcome for 20 compounds.

Read-out in experiment [1]: Vascular endothelial growth factor receptor 2 (Homo sapiens) (UniProt P35968)
In words: BSK_4H_VEGFRII: BioMAP Diversity Plus: 4H Assay for Vascular endothelial growth factor receptor 2 (VEGFR2) Biomarker Activity (AID 2283031).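 On AC50: cell-surface VEGFR2 protein level quantified by ELISA.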 The conditions noted are these: primary human endothelial cells (HUVEC); actives raise or lower the signal. The essentials: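 Measured by ELISA after 24 h of compound treatment: VEGFR2 on primary human umbilical vein endothelial cells, fitted in both directions relative to DMSO. Parallel cultures received SRB staining (560 nm) for overt cytotoxicity.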

Read-out in experiment [2]: Vascular cell adhesion molecule 1 (VCAM1), VCAM1 (gene 7412)
In words: BSK_4H_VCAM1: BioMAP Diversity Plus: 4H Assay for Vascular cell adhesion molecule 1 (VCAM1) Biomarker Activity (AID 2283033).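 On outcome: cell-surface VCAM-1 protein measured by ELISA.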 The conditions noted are these: primary human endothelial cells (HUVEC); actives raise or lower the signal. The essentials: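 In this human endothelial (HUVEC) system, biomarker ELISA was run 24 h after compound addition, and total protein in parallel wells was assessed by SRB at 560 nm; DMSO served as negative control.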

Read-out in experiment [3]: Interferon-gamma inducible Protein 10 (IP10), CXCL10 (gene 3627)
In words: BSK_BE3C_IP10: BioMAP Diversity Plus: BE3C Assay for Interferon-gamma inducible Protein 10 (IP10) Biomarker Activity (AID 2283034). As to conditions: primary human bronchial epithelial cells; actives raise or lower the signal. The essentials: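 BE3C cells (human bronchial epithelial, primary); 24 h exposure; ELISA for IP-10; DMSO-referenced bidirectional fit.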

Read-out in experiment [4]: Monokine induced gamma interferon (MIG), CXCL9 (gene 4283)
In words: BSK_BE3C_MIG: BioMAP Diversity Plus: BE3C Assay for Monokine induced gamma interferon (MIG) Biomarker Activity (AID 2283035).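 On outcome: MIG protein measured by ELISA in BE3C cultures after 24 h of dosing.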 The conditions noted are these: primary human bronchial epithelial cells; actives raise or lower the signal. The essentials:
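hu bronchial epithelial 1° cells, 24 h cpd; MIG by ELISA; bidirectional fit, DMSO = baseline.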

Read-out in experiment [5]: Transforming growth factor beta 1 (TGFb1), TGFB1 (gene 7040)
In words: BSK_BE3C_TGFb1: BioMAP Diversity Plus: BE3C Assay for Transforming growth factor beta 1 (TGFb1) Biomarker Activity (AID 2283036;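 on outcome: TGF-b1 protein level measured by ELISA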). The conditions noted are these: primary human bronchial epithelial cells; actives raise or lower the signal. A digest of the protocol: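 TGF-b1 measured via ELISA, 24 h after chemical dosing of human bronchial epithelial cells (BE3C). Overt cytotoxicity assessed in parallel by SRB (0.1%, TCA-fixed, 560 nm); analysis bidirectional relative to DMSO.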

Read-out in experiment [6]: Plasminogen activator inhibitor-1 (PAI1), SERPINE1 (gene 5054)
In words: BSK_BE3C_PAI1: BioMAP Diversity Plus: BE3C Assay for Plasminogen activator inhibitor-1 (PAI1) Biomarker Activity (AID 2283037). As to conditions: primary human bronchial epithelial cells; actives raise or lower the signal. A digest of the protocol: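 In this multiplexed primary-cell system, bronchial epithelial cells receive test chemical and are sampled at 24 h. PAI-1 is read by ELISA, with DMSO serving as negative control for bidirectional fitting.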

Read-out in experiment [7]: urokinase plasminogen activator (uPA), PLAU (gene 5328)
In words: BSK_BE3C_uPA: BioMAP Diversity Plus: BE3C Assay for urokinase plasminogen activator (uPA) Biomarker Activity (AID 2283038).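 On outcome: uPA protein level quantified by ELISA in cell cultures; uPA read one day after compound addition.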 The conditions noted are these: primary human bronchial epithelial cells; actives raise or lower the signal. The essentials:
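ELISA for uPA on human primary bronchial epithelial cultures 24 h post-treatment, gain or loss against DMSO. Parallel SRB staining (0.1% after 10% TCA fixation, 560 nm) assessed overt cytotoxicity.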

Read-out in experiment [8]: Interleukin-6 (IL6), IL6 (gene 3569)
In words: BSK_CASM3C_IL6: BioMAP Diversity Plus: CASM3C Assay for Interleukin-6 (IL6) Biomarker Activity for (AID 2283040). The conditions noted are these: primary human coronary artery smooth muscle cells; actives raise or lower the signal.

Read-out in experiment [9]: Human Leukocyte Antigen - DR isotype (HLADR), HLA-DRA (gene 3122)
In words: BSK_BE3C_HLADR: BioMAP Diversity Plus: BE3C Assay for Human Leukocyte Antigen - DR isotype (HLADR) Biomarker Activity (AID 2283032). The conditions noted are these: primary human bronchial epithelial cells; actives raise or lower the signal. The essentials: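 BioMAP BE3C format: human bronchial epithelium, 24 h compound treatment, ELISA detection of HLA-DR, with bidirectional analysis relative to DMSO.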

Read-out in experiment [10]: Urokinase-type plasminogen activator receptor (uPAR), PLAUR (gene 5329)
In words: BSK_BE3C_uPAR: BioMAP Diversity Plus: BE3C Assay for Urokinase-type plasminogen activator receptor (uPAR) Biomarker Activity (AID 2283039).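 On outcome: uPAR protein level measured by ELISA on the cells; cells exposed to compound for one day before measurement.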 The conditions noted are these: primary human bronchial epithelial cells; actives raise or lower the signal. A digest of the protocol: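 Chemically treated human bronchial epithelial cells (lung primary) are assayed for uPAR by ELISA after 24 h, with data fitted in both directions using DMSO as negative control.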

Where “and” joins values, the source holds several entries; their conditions need not be identical. Identical values can stand only once. Some structures have more than one record in an assay (separate samples or runs), and their calls can disagree. Calls of active or inactive are those of the source. How the source made its calls: active means hit-call score of the fitted dose curve at least 0.9, where 1 is the maximum; inactive means score below 0.9.

What is called AC50 is the concentration at which the activity in the assay is half-maximal.

For `O=[N+]([O-])c1cc(C(F)(F)F)c(Cl)c([N+](=O)[O-])c1Nc1ncc(C(F)(F)F)cc1Cl`, the AC50 in experiment [1] was 1.2 µM (active); in experiment [2], 1 µM (active) and 2.33 µM (active); in experiment [3], 1.23 µM (active) and 4.77 µM (active); in experiment [4], 4.03 µM (active) and 7.17 µM (active); in [5], 2.51 µM (active) and 9.94 µM (active); in experiment [6], 7.78 µM (active) and 8.98 µM (active). For the same compound, the AC50 in experiment [7] is 2.19 µM (active) and 1.62 µM (active); in experiment [8], 3.6 µM (active). Besides, the outcome in [1] and in experiment [8] was inactive.

For the compound `CC(C)N(C(=O)SCC(Cl)=C(Cl)Cl)C(C)C`, the results for the AC50 in experiment [1] and in experiment [2] were 31.1 µM (active) and 33.1 µM (active), respectively. Also, the result in experiment [9], in experiment [3], in [4], in experiment [5], in experiment [6] and in experiment [7] was inactive. In addition, the outcome in experiment [10] and in [8] was inactive.

Take `CC1=NNC(=O)N(/N=C/c2cccnc2)C1`: the result in experiment [1], in experiment [9], in experiment [2], in experiment [3], in [4] and in experiment [5] was inactive. Also, the outcome in experiment [6], in experiment [7], in [10] and in [8] was inactive.

As to `CCCOc1nn(C(=O)NS(=O)(=O)c2ccccc2C(=O)OC)c(=O)n1C`, the outcome in experiment [1], in [9], in [2], in [3], in [4] and in [5] was inactive. Moreover, the outcome in experiment [6], in experiment [7] and in experiment [8] was inactive.

Regarding `COP(=O)(OC)C(O)C(Cl)(Cl)Cl` (centres undefined), the result in experiment [1], in experiment [2], in experiment [3], in experiment [4], in [5] and in experiment [6] was inactive. The outcome in experiment [7] and in experiment [8] was inactive. Further, the AC50 in experiment [10] is 5.49 µM (active).

With `CC(C)=CC1C(C(=O)OCN2C(=O)C3=C(CCCC3)C2=O)C1(C)C` (centres undefined), the outcome in experiment [1], in experiment [2], in experiment [3], in [4], in [5] and in experiment [6] was inactive. Also, the result in experiment [7] and in experiment [8] was inactive. Besides, in [9], the AC50 was 20 µM (active).

With `CNc1cnn(-c2cccc(C(F)(F)F)c2)c(=O)c1Cl`, the result in experiment [1], in experiment [2], in [3], in experiment [4], in experiment [5] and in [6] was inactive. The result in experiment [7] and in experiment [8] was inactive. For the same compound, the AC50 in experiment [9] is 23.7 µM (active).

As to `CCC(CC)Nc1c([N+](=O)[O-])cc(C)c(C)c1[N+](=O)[O-]`, the result in experiment [1], in [3], in [4], in experiment [5], in experiment [6] and in experiment [7] was inactive. The result in [10] was inactive. The concentration at half-maximal activity (AC50) in experiment [2] is 20 µM (active); in experiment [8], 26.9 µM (active).

Consider `COP(=O)(OC)SCn1c(=O)oc2cc(Cl)cnc21`, for which the outcome in experiment [1], in experiment [2], in experiment [4], in [5], in experiment [6] and in experiment [7] was inactive. Also, the outcome in experiment [8] was inactive. Besides, the AC50 in experiment [9] is 22 µM (active); in experiment [3], 31.2 µM (active).

With `N#CSCSC#N`, the outcome in [1], in experiment [9], in [3], in experiment [4], in [5] and in experiment [6] was inactive. Also, the result in experiment [7] was inactive. For the same compound, the AC50 in experiment [2] was 6.29 µM (active); in [8], 14.4 µM (active).

With `CNC(=O)ON=C(SC)C(=O)N(C)C`, the result in experiment [1], in [9], in [2], in [3], in experiment [4] and in experiment [5] was inactive. Moreover, the result in experiment [6], in experiment [7] and in experiment [8] was inactive.

Take `CC(COc1ccc(Oc2ccccc2)cc1)Oc1ccccn1` (centres undefined): the result in [1], in [9], in [2], in experiment [3], in experiment [4] and in [5] was inactive. The result in experiment [6], in experiment [10] and in [8] was inactive. Moreover, the half-maximal activity concentration (AC50) in experiment [7] is 17.8 µM (active).

For `O=c1ccc(=O)[nH][nH]1`, the result in experiment [1], in experiment [9], in [2], in experiment [3], in experiment [4] and in [5] was inactive. For the same compound, the outcome in [6], in experiment [7] and in experiment [8] was inactive.

Take `Cc1nn(-c2cc(NS(C)(=O)=O)c(Cl)cc2Cl)c(=O)n1C(F)F`: the outcome in [1], in experiment [9], in experiment [2], in [3], in experiment [4] and in [5] was inactive. The result in [6], in [7] and in experiment [8] was inactive.

As to `CSc1nc(NC(C)C)nc(NC(C)C)n1`, the result in experiment [1], in experiment [9], in experiment [2], in experiment [3], in experiment [4] and in experiment [5] was inactive. Moreover, the result in [6], in experiment [7], in experiment [10] and in experiment [8] was inactive.

For `COc1ccc(C(=CC(=O)N2CCOCC2)c2ccc(Cl)cc2)cc1OC`, the result in [1], in experiment [9], in experiment [2], in experiment [3], in [4] and in experiment [5] was inactive. For the same compound, the result in experiment [6], in experiment [7] and in experiment [8] was inactive.

On to `CCc1cccc(C)c1N(C(=O)CCl)C(C)COC` (centres undefined), for which the outcome in experiment [1], in experiment [9], in experiment [2], in [3], in experiment [4] and in experiment [5] was inactive. The result in [6], in experiment [7], in [10] and in [8] was inactive.

As for `CN(C)NC(=O)CCC(=O)O`, the result in experiment [1], in experiment [9], in experiment [2], in experiment [3], in experiment [4] and in experiment [5] was inactive. The result in [6], in [7], in [10] and in experiment [8] was inactive.

Consider `O=C(O)c1cc(Oc2ccc(C(F)(F)F)cc2Cl)ccc1[N+](=O)[O-]`, for which the outcome in [1], in experiment [9], in [2], in [3], in experiment [4] and in experiment [5] was inactive. For the same compound, the result in experiment [6], in [7], in [10] and in experiment [8] was inactive.

For the compound `CCCCOC(=O)[C@@H](C)Oc1ccc(Oc2ccc(C#N)cc2F)cc1`, the outcome in experiment [1], in experiment [9], in experiment [2], in experiment [3], in experiment [4] and in experiment [5] was inactive. Further, the result in experiment [6], in experiment [7] and in [8] was inactive. The concentration at half-maximal activity (AC50) in [10] was 0.811 µM (active).
